Experimental data from PubChem BioAssay AID1159580 (chemical genetic matrix, 2015).
About 2,000 (36%) of roughly 5,500 compounds were called active. Another 18% or so got no clear call; they are omitted. Rule as the data show it: active = normalized growth mostly below about 0.91 (no sharp cut-off); inconclusive = no clear call, values can overlap the other calls; inactive = mostly above about 0.92. This is one part of the list.

Test: chemical genetic growth profiling, strain panel (AID 1159580);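 also: tested at 20 µM; growth read once vehicle control cultures reached saturation at 30 °C; 1 = growth at the plate median or of vehicle wells; lower values mean less growth of the strain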
Conditions: growth OD
[1] = S. cerevisiae deletion strains, locus YAL013W, strain DEP1, active compounds read low
[2] = S. cerevisiae deletion strains, locus YBR229C, strain ROT2, active compounds read low
[3] = S. cerevisiae deletion strains, locus YCL061C, strain MRC1, active compounds read low
[4] = S. cerevisiae deletion strains, locus YDL101C, strain DUN1, active compounds read low
[5] = S. cerevisiae deletion strains, locus YDL134C, strain PPH21, active compounds read low
[6] = S. cerevisiae deletion strains, locus YDR150W, strain NUM1, active compounds read low
[7] = S. cerevisiae deletion strains, locus YEL061C, strain CIN8, active compounds read low
[8] = S. cerevisiae deletion strains, locus YGR078C, strain PAC10, active compounds read low
[9] = S. cerevisiae deletion strains, locus YHR030C, strain SLT2, active compounds read low
[10] = S. cerevisiae deletion strains, locus YHR087W, strain rtc3, active compounds read low
[11] = S. cerevisiae deletion strains, locus YJL187C, strain SWE1, active compounds read low
[12] = S. cerevisiae deletion strains, locus YJR043C, strain POL32, active compounds read low
[13] = S. cerevisiae deletion strains, locus YJR075W, strain HOC1, active compounds read low
[14] = S. cerevisiae deletion strains, locus YKL190W, strain CNB1, active compounds read low
[15] = S. cerevisiae deletion strains, locus YLR039C, strain RIC1, active compounds read low
[16] = S. cerevisiae deletion strains, locus YLR058C, strain SHM2 (second series), active compounds read low
[17] = S. cerevisiae deletion strains, locus YLR085C, strain ARP6, active compounds read low
[18] = S. cerevisiae deletion strains, locus YLR262C, strain YPT6, active compounds read low
[19] = S. cerevisiae deletion strains, locus YML094W, strain GIM5, active compounds read low
[20] = S. cerevisiae deletion strains, locus YMR219W, strain ESC1, active compounds read low
[21] = S. cerevisiae deletion strains, locus YMR263W, strain SAP30, active compounds read low
[22] = S. cerevisiae deletion strains, locus YNL153C, strain GIM3, active compounds read low
[23] = S. cerevisiae deletion strains, locus YNL298W, strain CLA4 (second series), active compounds read low
[24] = S. cerevisiae deletion strains, locus YNL322C, strain KRE1, active compounds read low
[25] = S. cerevisiae deletion strains, locus YNR030W, strain Alg12, active compounds read low
[26] = S. cerevisiae deletion strains, locus YOL006C, strain TOP1, active compounds read low
[27] = S. cerevisiae deletion strains, locus YPL055C, strain LGE1, active compounds read low
[28] = S. cerevisiae deletion strains, locus YPL241C, strain CIN2, active compounds read low
[29] = S. cerevisiae deletion strains, locus YPR135W, strain CTF4, active compounds read low
[30] = S. cerevisiae deletion strains, locus YMR307W, strain GAS1, active compounds read low
[31] = S. cerevisiae deletion strains, locus YNL128W, strain TEP1, active compounds read low

Measured: normalized growth

N#Cc1cnn(-c2ccccc2)c1-n1cccc1
inactive: [1] 0.976 | [2] 0.988 | [3] 0.959 | [4] 1.01 | [5] 0.999 | [6] 0.873 | [7] 1.02 | [8] 0.974 | [10] 1.02 | [11] 0.976 | [12] 0.978 | [13] 0.988 | [14] 0.985 | [15] 0.859 | [16] 0.974 | [17] 0.933 | [18] 0.883 | [19] 0.984 | [20] 0.981 | [21] 0.964 | [22] 0.994 | [23] 0.967 | [24] 0.989 | [25] 0.956 | [26] 0.938 | [27] 0.969 | [28] 0.953 | [29] 0.82
active: [9] 0.626

O=C(O)c1cnn(-c2ccccc2)c1C(F)(F)F
inactive: [1] 1.01 | [2] 0.988 | [3] 0.995 | [4] 0.998 | [6] 1.02 | [7] 0.996 | [8] 0.99 | [9] 1.01 | [10] 0.98 | [11] 0.993 | [12] 0.992 | [13] 1.02 | [15] 1.03 | [16] 1.01 | [17] 1.05 | [18] 0.955 | [19] 1.02 | [20] 1 | [21] 0.989 | [30] 0.979 | [31] 1.01 | [22] 0.984 | [23] 1.01 | [24] 0.999 | [25] 1.01 | [26] 1.04 | [27] 1.04 | [28] 1.01 | [29] 1

CC1(O)/C=C/C=C(\CO)C2CC(C)(C)C2(O)CC1 (centres undefined)
inactive: [1] 1.02 | S. cerevisiae deletion strains, locus YBR021W, strain FUR4, active compounds read low 1.02 | [2] 1.01 | S. cerevisiae deletion strains, locus YCL029C, strain bik1, active compounds read low 1 | S. cerevisiae deletion strains, locus YDL035C, strain GPR1, active compounds read low 1.01 | S. cerevisiae deletion strains, locus YDL074C, strain BRE1, active compounds read low 1.03 | [4] 1.02 | [5] 1.02 | S. cerevisiae deletion strains, locus YDL185W, strain tfp1, active compounds read low 1 | S. cerevisiae deletion strains, locus YDL192W, strain arf1, active compounds read low 1 | S. cerevisiae deletion strains, locus YDR101C, strain arx1, active compounds read low 0.976 | [6] 1.02 | S. cerevisiae deletion strains, locus YDR162C, strain NBP2, active compounds read low 1.04 | S. cerevisiae deletion strains, locus YDR318W, strain mcm21, active compounds read low 0.993 | S. cerevisiae deletion strains, locus YDR388W, active compounds read low 0.998 | S. cerevisiae deletion strains, locus YDR502C, strain sam2, active compounds read low 1.01 | [7] 1.01 | S. cerevisiae deletion strains, locus YER110C, active compounds read low 0.998 | S. cerevisiae deletion strains, locus YER155C, strain BEM2, active compounds read low 1 | S. cerevisiae deletion strains, locus YER167W, strain BCK2, active compounds read low 1.02 | S. cerevisiae deletion strains, locus YGL078C, strain dbp3, active compounds read low 1 | S. cerevisiae deletion strains, locus YGL086W, strain mad1, active compounds read low 1 | S. cerevisiae deletion strains, locus YGL248W, strain PDE1, active compounds read low 1.01 | [8] 1.02 | S. cerevisiae deletion strains, locus YGR135W, strain pre9, active compounds read low 0.999 | S. cerevisiae deletion strains, locus YGR229C, strain SMI1, active compounds read low 1.02 | S. cerevisiae deletion strains, locus YGR252W, strain gcn5, active compounds read low 0.956 | [9] 1 | S. cerevisiae deletion strains, locus YHR079C, strain IRE1 (second series), active compounds read low 1 | S. cerevisiae deletion strains, locus YHR094C, strain hxt1, active compounds read low 1.01 | S. cerevisiae deletion strains, locus YHR129C, strain ARP1, active compounds read low 1.01 | S. cerevisiae deletion strains, locus YHR200W, strain rpn10, active compounds read low 1 | S. cerevisiae deletion strains, locus YIL066C, strain RNR3, active compounds read low 1.01 | S. cerevisiae deletion strains, locus YIL073C, strain SPO22, active compounds read low 1.02 | S. cerevisiae deletion strains, locus YIL125W, strain kgd1, active compounds read low 0.998 | S. cerevisiae deletion strains, locus YIR030C, strain dcg1, active compounds read low 1.01 | S. cerevisiae deletion strains, locus YJL095W, strain BCK1, active compounds read low 1 | S. cerevisiae deletion strains, locus YJL134W, strain LCB3, active compounds read low 1.01 | S. cerevisiae deletion strains, locus YJL168C, strain set2, active compounds read low 1 | S. cerevisiae deletion strains, locus YJL187C, strain SWE1 (second series), active compounds read low 1.02 | [12] 0.995 | [13] 1.01 | S. cerevisiae deletion strains, locus YKL009W, strain mrt4, active compounds read low 0.991 | S. cerevisiae deletion strains, locus YKL068W, active compounds read low 1.01 | S. cerevisiae deletion strains, locus YKL085W, strain MDH1 (second series), active compounds read low 1.02 | S. cerevisiae deletion strains, locus YKL085W, strain MDH1, active compounds read low 1.02 | [14] 1.01 | S. cerevisiae deletion strains, locus YKR001C, strain vps1, active compounds read low 1 | [15] 0.977 | S. cerevisiae deletion strains, locus YLR058C, strain SHM2, active compounds read low 1.01 | S. cerevisiae deletion strains, locus YLR102C, strain apc9, active compounds read low 1 | [18] 1.05 | S. cerevisiae deletion strains, locus YLR268W, strain sec22, active compounds read low 0.986 | S. cerevisiae deletion strains, locus YLR330W, strain CHS5, active compounds read low 1.01 | S. cerevisiae deletion strains, locus YLR342W, strain FKS1 (second series), active compounds read low 1.02 | S. cerevisiae deletion strains, locus YLR371W, strain rom2, active compounds read low 1 | S. cerevisiae deletion strains, locus YLR418C, strain cdc73, active compounds read low 0.989 | S. cerevisiae deletion strains, locus YML016C, strain PPZ1, active compounds read low 1.01 | S. cerevisiae deletion strains, locus YML032C, strain rad52, active compounds read low 0.979 | S. cerevisiae deletion strains, locus YML124C, strain tub3, active compounds read low 1 | S. cerevisiae deletion strains, locus YMR078C, strain ctf18, active compounds read low 1.01 | S. cerevisiae deletion strains, locus YMR223W, strain ubp8, active compounds read low 0.994 | [21] 1.02 | [30] 1.02 | S. cerevisiae deletion strains, locus YNL067W, strain RPL9B, active compounds read low 1.01 | [31] 1.03 | [22] 1.02 | S. cerevisiae deletion strains, locus YNL233W, strain BNI4, active compounds read low 1.02 | S. cerevisiae deletion strains, locus YNL250W, strain rad50, active compounds read low 1.02 | S. cerevisiae deletion strains, locus YNL271C, strain bni1, active compounds read low 0.995 | S. cerevisiae deletion strains, locus YNL298W, strain CLA4, active compounds read low 0.993 | S. cerevisiae deletion strains, locus YNL307C, strain MCK1, active compounds read low 0.997 | [24] 1.02 | S. cerevisiae deletion strains, locus YNR052C, strain pop2, active compounds read low 0.998 | [26] 1.06 | S. cerevisiae deletion strains, locus YOL012C, strain htz1 0.828 | S. cerevisiae deletion strains, locus YOL147C, strain pex11, active compounds read low 1.01 | S. cerevisiae deletion strains, locus YOR061W, strain CKA2, active compounds read low 1.02 | S. cerevisiae deletion strains, locus YOR069W, strain VPS5, active compounds read low 1.01 | S. cerevisiae deletion strains, locus YOR136W, strain idh2, active compounds read low 0.997 | S. cerevisiae deletion strains, locus YOR144C, strain elg1, active compounds read low 0.999 | S. cerevisiae deletion strains, locus YOR184W, strain ser1, active compounds read low 0.994 | S. cerevisiae deletion strains, locus YOR316C, strain cot1, active compounds read low 1 | [27] 1.05 | [28] 1.02 | S. cerevisiae deletion strains, locus YPR119W, strain clb2, active compounds read low 0.992 | S. cerevisiae deletion strains, locus YPR141C, strain kar3, active compounds read low 1 | S. cerevisiae deletion strains, locus YPR163C, strain tif3, active compounds read low 1 | S. cerevisiae deletion strains, locus YPR167C, strain met16, active compounds read low 1.01 | S. cerevisiae deletion strains, strain wtn01, active compounds read low 0.995 | S. cerevisiae strains, strain wild type, active compounds read low 1.01
